# High-throughput results as filed in PubChem BioAssay.
# This is a sample that favours compounds with a hit; in the whole collection about 10% have one here.
# Six1-Eya2 blk = Six1/Eya2 interaction inhibition | Q15475+O00167 | AlphaScreen GST-Six1/His-Eya2 binding, biochemical; active compounds read low | activity change, % (concentration not given with the values) | hit rate 0.56% among 360,000 | AID 651725; in the data active means activity change below about -65%; inconclusive means mostly about -30% to -63%; further: on the % scale 0 is the no-effect control and ±100 the full control effect
#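 AlphaScreen luminescence read after one hour at 37 °C in darkness. Pin-transferred compounds met GST-Six1 and His-Eya2 protein (5X stock 250 nM/500 nM) plus glutathione donor and Ni-chelate acceptor beads (5X, 50 ug/mL).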
# HP1b chromo inh = blocks HP1-beta chromodomain binding to methylated histone tails. AlphaScreen HP1-beta / biotin-H3K9me3 peptide binding. P83916. hit rate 0.56% among 390,000. Potency, µM (titrated, usually from 114 µM), without a hit: at the highest dose activity change, negative = inhibition, usual class: inhibitors; further: potency means the concentration at half of the fitted maximal effect; nearly all actives have a fitted effect of over 70% in size
#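 AlphaScreen: HP1-beta (50 nM) preformed 30 min with biotin-H3(1-18)K9me3 peptide (50 nM) in PBS pH 7.4, 0.01% Tween-20. Compound added for 30 min at RT, then streptavidin donor/nickel chelate acceptor beads (10 ug/mL) for 30 min.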
# JMJD2A Tudor inh = blocks the human JMJD2A Tudor domain; Potency, µM (series often up to 114 µM), without a hit: at the highest dose activity change, negative = inhibition, usual class: inhibitors; AlphaScreen JMJD2A-Tudor / H3K4me3 peptide binding; AID 504339; hit rate 4.4% among 390,000; O75164; further: potency means the concentration at half of the fitted maximal effect; on the % scale 0 is the no-effect control and ±100 the full control effect; nearly all actives have a fitted effect of over 50% in size
# Target sequence (O75164 whole entry, looked up, the tested form may be a part): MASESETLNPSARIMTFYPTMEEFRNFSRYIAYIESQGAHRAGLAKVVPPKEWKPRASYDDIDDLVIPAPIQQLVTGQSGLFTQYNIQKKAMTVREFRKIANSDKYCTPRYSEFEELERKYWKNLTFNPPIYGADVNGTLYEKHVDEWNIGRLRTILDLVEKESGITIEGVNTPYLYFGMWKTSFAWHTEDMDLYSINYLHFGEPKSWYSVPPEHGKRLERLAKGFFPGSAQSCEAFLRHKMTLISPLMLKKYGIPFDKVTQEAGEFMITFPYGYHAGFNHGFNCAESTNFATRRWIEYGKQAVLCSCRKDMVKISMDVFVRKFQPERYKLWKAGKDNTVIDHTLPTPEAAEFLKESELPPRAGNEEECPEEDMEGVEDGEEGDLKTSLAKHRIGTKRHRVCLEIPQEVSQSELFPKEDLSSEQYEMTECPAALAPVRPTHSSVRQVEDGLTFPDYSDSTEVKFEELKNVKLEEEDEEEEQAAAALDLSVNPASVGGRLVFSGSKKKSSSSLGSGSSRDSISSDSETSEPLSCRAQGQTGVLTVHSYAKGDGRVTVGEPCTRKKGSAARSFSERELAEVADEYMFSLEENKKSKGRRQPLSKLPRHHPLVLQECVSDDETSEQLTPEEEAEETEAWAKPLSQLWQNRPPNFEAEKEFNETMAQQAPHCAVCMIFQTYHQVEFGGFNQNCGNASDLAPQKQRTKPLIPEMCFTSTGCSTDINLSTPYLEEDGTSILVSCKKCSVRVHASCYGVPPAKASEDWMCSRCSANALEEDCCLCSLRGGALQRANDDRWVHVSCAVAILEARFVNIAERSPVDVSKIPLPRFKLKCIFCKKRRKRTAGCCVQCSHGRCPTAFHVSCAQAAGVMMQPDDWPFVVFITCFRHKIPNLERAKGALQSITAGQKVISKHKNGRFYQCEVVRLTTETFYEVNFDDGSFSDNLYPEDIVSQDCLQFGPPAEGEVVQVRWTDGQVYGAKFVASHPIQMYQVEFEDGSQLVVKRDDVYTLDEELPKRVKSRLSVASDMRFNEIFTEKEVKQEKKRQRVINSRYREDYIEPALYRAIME
# BAZ2B block = BAZ2B (human) inhibition. Q9UIF8. AlphaScreen BAZ2B-H3K14Ac peptide displacement. Potency, µM (highest dose often 114 µM), inactives show at the highest dose activity change, negative = inhibition, actives largely listed as inhibitors. hit rate 4.4% among 360,000; further: potency means the concentration at half of the fitted maximal effect; on the % scale 0 is the no-effect control and ±100 the full control effect; nearly all actives have a fitted effect of over 60% in size
#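 In this displacement format the biotinylated H3(5-23) peptide acetylated at Lys14 serves as ligand at 50 nM, with BAZ2B at 50 nM in PBS pH 7.4 containing 0.01% Tween-20. Donor and acceptor beads are 10 ug/mL final.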
# G9a inh = blocks human histone lysine methyltransferase G9a | Potency, µM (doses to about 102 µM), for the others: at the top dose activity, negative = inhibition, usual class: inhibitors | Q96KQ7 | hit rate 8.8% among 350,000 | G9a H3K9 monomethylation, AlphaScreen, 2 h; further: potency means the concentration at half of the fitted maximal effect; on the % scale 0 is the no-effect control and ±100 the full control effect; nearly all actives have a fitted effect of over 75% in size
#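 Chemiluminescent proximity detection of H3K9 monomethylation, read after 10 min bead incubation in the dark. Reaction: 20 nM G9a, 500 nM biotin-H3K9 peptide, 20 uM SAM cofactor, 2 h, room temperature, following 15 min enzyme-compound preincubation.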
# CtBP-E1A blk = blocks the CtBP interaction with E1A | hit rate 0.49% among 340,000 | AlphaScreen GST-E1A/His-CtBP binding, 1536-well; active compounds read low | activity change, % (test concentration not listed); in the data active means activity change below about -65%; inconclusive means mostly about -30% to -63%; further: on the % scale 0 is the no-effect control and ±100 the full control effect
#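 Steps: dispense buffer (Tris pH 8.0, NaCl 300 mM, TCEP 1 mM, BSA, Tween 20); add 5X protein mix (GST-E1A, His-CtBP, 125 nM each); pin 23 nL compound; 2 h at 37 °C, dark; add 5X beads (50 ug/mL); 1 h; read.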
# * = called active by the depositor; ? = inconclusive; . = not tested or not shown; [ ] = another dose, or the depositor's remark. Unless noted, the call rests on the fitted dose curve; in most records, active means well fitted inhibition curve with a large enough effect; inconclusive means small, poorly fitted or top-dose-only effect; inactive means no such curve, though single readings can be large or run the other way.
SMILES,Six1-Eya2 blk,HP1b chromo inh,JMJD2A Tudor inh,BAZ2B block,G9a inh,CtBP-E1A blk
CCC(=O)N1c2ccc(S(=O)(=O)CCC(=O)NCc3ccc4c(c3)OCO4)cc2CC1C (stereo not drawn),3,-5%,50µM*,-6%,12%[0.501 µM],6
Cc1nc(-n2nc(C)c(CCC(C)C)c2C)sc1C(=O)Nc1ccc(Br)cc1,.,48%,0%,9%,7%[59 µM],.
CCN1CCN(C(=O)CCc2nnc(CCc3ccc(OC)cc3)o2)[C@@H](C)C1=O,0,11%,-17%,1%,2%,-7
Cc1ccn2c(Nc3ccccc3C)c(-c3ccc(N4CCOCC4)cc3)nc2c1,.,-8%,45µM*,?,10µM*,.
COc1ccc(Nc2nnc(SC(C(=O)Nc3cc(C)ccc3C)c3ccccc3)s2)cc1 (stereo not drawn),4,2%,-17%,-19%,50µM*,-5
COc1ccc(C)cc1NC(=O)CC(=O)Nc1ccc2nc3n(c(=O)c2c1)CCCCC3,.,27%,?,?,?,.
S=c1[nH]nc2nnc3ccccc3n12,-9,-5%,-19%,?,3.2µM*,-8
COc1ccccc1CNC(=O)CCCn1c(=O)c2ccccc2n(Cc2ccc(F)cc2)c1=O,.,25%,2%,1%,-1%[59 µM],.
c1coc(CNc2nc3ccccc3s2)c1,0,6%,-19%,-14%,17%[2.33 µM],0
C=CCn1c(NC(=O)c2ccc(Br)o2)c(C(=O)OCC)sc1=S,-2,-39%,89µM*,-30%,3.2µM*,-3
Cc1cccc(CCNC(=O)c2nc(-c3ccc(Cl)cc3)n3c2CCCCC3)c1,.,-23%,14µM*,10µM*,11µM*,.
O=C(O)c1ccc(N/N=C/c2ccc(-c3ccc(Br)cc3)o2)cc1,6,10%[57 µM],?,?,-3%[59 µM],10
c1ccc(Cn2c(Cn3c(-c4cnccn4)nc4ccccc43)nc3ccccc32)cc1,-6,.,.,.,.,-1
Cc1ccc(CNC(=O)CNC(=S)N(Cc2ccccc2)Cc2cccnc2)cc1,-1,22%,-26%,-12%,-47%,0
Cc1csc(NC(=O)CSc2sc3c(O)cc(=O)[nH]c3c2C#N)n1,?,-27%,-31%,?,50µM*,-24
COc1cccc(C(O)c2ncc(-c3ccccc3Cl)[nH]2)c1 (stereo not drawn),-15,.,.,.,.,-4
Cc1ccc(-c2cn3nc(N4CCCC(C(=O)NCc5ccc(F)cc5)C4)sc3n2)cc1 (stereo not drawn),.,40%,-18%,-4%,-23%[59 µM],.
O=C1NC(=S)S/C1=C/c1ccc(N2CCOCC2)o1,?,35µM*,40µM*,20µM*,4.5µM*,-27
CC(C)c1ccc2oc(-c3cc(NC(=O)c4cccnc4)ccc3Cl)nc2c1,.,14%,-33%,-38%,?,.
CCCOc1ccc(CCc2n[nH]c(=S)n2-c2ccccc2)cc1,-23,24%,-24%,-33%,5.6µM*,-1
CCOc1ccc(-c2nnc(SCC(=O)O)n2Cc2ccccc2)cc1,2,42%,-9%,4%,18%[0.501 µM],6
Cc1cccc(C)c1N1CCN(C(=O)Cn2cncn2)CC1,0,3%,?,-25%,18µM*,-7
CCN1C(=O)c2ccccc2Sc2ccc(C(=O)NCCCN3CCCCC3)cc21,-1,59%,-17%,-3%,?,2
CCOc1ccc(S(=O)(=O)n2nnc3ccccc32)cc1C(C)C,.,.,.,-30%,-46%[59 µM],.
Cc1noc(C)c1COC(=O)c1cc2c3ccccc3n(C)c2s1,1,74%,10%,6%,40µM*,-1
SMILES,Six1-Eya2 blk,HP1b chromo inh,JMJD2A Tudor inh,BAZ2B block,G9a inh,CtBP-E1A blk
COCCN1CCn2c(nc3cc([N+](=O)[O-])ccc32)C1,4,60%,-3%[11.4 µM],-24%,35µM*,5
COc1cc(/C=C2/SC(=NCc3ccccc3)N(Cc3ccccc3)C2=O)ccc1O,-12,11%,-32%,-7%,0%[59 µM],-10
Cc1ccc(NC(=O)COc2cccc(/C=C3\SC(=S)N(CCC(=O)O)C3=O)c2)cc1Cl,-13,-5%,-32%[11.4 µM],45µM*,2%[59 µM],0
Cc1ccc(C)c(N2CCN(c3cc(C)nc4c(-c5ccc(Cl)cc5)c(C)nn34)CC2)c1,.,52%,6%,0%,53%[59 µM],.
COCCNC(=O)C(=O)Nc1c2c(nn1-c1ccccc1)CS(=O)(=O)C2,.,30%,?,-27%,?,.
COc1cc(C2Nc3cccc4cccc(c34)N2)cc(OC)c1OC(C)=O,-23,?,?,?,13µM*,-11
CC1(C(=O)NCc2cccs2)Cc2c(-c3ccc4c(c3)OCO4)ccnc2O1 (stereo not drawn),-5,.,.,.,.,-2
O=C(N/N=C/c1ccnc2ccccc12)c1ccccc1O,?,1%,100µM*,-14%,4%,-6
CC(C)NOC(=O)c1ccc(Cl)cc1,12,5%,-20%,-10%,-5%,12
CCOC(=O)C1CCC(CN(Cc2ccc(OC)cc2)S(=O)(=O)c2ccc(F)c(C(=O)Nc3cc(Cl)ccc3OC)c2)CC1 (stereo not drawn),.,30%,-32%,-16%,1%[59 µM],.
CC(C)c1ccc(NC(=O)Cc2ccc(NC3=NC4CS(=O)(=O)CC4S3)cc2)cc1 (stereo not drawn),8,35%,-21%,-4%,-8%,1
CS(=O)(=O)N1CCN(c2ccc([N+](=O)[O-])c(NCc3ccc(Cl)cc3)c2)CC1,2,8%,89µM*,?,25%[59 µM],-8
Cc1ccc(C)c(Cn2nnc(C(=O)NCc3ccccc3)c2N)c1,.,1%,-11%,-18%,-15%[59 µM],.
Cc1cccc(N2CCN(C(=O)CSc3ccsc3[N+](=O)[O-])CC2C)c1 (stereo not drawn),-24,-36%,?,40µM*,?,-16
O=C(c1cccc(Cl)c1)N1CCC(N2CCC(C(=O)N3CCCC3)CC2)CC1,-1,29%,3%,-9%,76%[59 µM],4
COc1cc(OC)cc(C(=O)NNC(=O)CCc2nc3ccccc3c(=O)[nH]2)c1,-8,52%,6%,10%,?,0
COc1cc2c(cc1OC)CN(Cc1ccc(F)cc1)CC2,16,-17%[57 µM],3.2µM*,50µM*,?,-1
S=c1[nH]nc(C2CCCCC2)o1,-3,-3%,20µM*,-13%,28µM*,8
Cc1ccnc(NC(c2cccc(O)c2)c2ccc3ccc(C)nc3c2O)c1 (stereo not drawn),.,-25%,?,?,11µM*,.
COc1cc(C(=O)N=c2sc3ccccc3n2C)cc(OC)c1OC,-1,18%,50µM*,-10%,4%,.
CCOC(=O)c1ccccc1OC(=O)CS(=O)c1ccccc1[N+](=O)[O-] (stereo not drawn),4,39%,-13%,-35%,40µM*,0
CCOc1ccccc1NC(=O)/C=C/c1ccc(S(=O)(=O)N2CCOCC2)cc1,-2,9%,-20%,-4%,50µM*,-22
